# Data: PubChem BioAssay (NCATS)
# Records with an inconclusive call do not appear. Unmarked numbers belong to inactive results. Calls come from the whole dose curve; as a rule, active = well fitted activation curve with a large enough effect in the main read-out, with a control signal flat (not every such curve was filed as active); inconclusive = small, poorly fitted or top-dose-only effect, or effect the other way, or a change in a side signal; inactive = flat fitted curve, though single readings scatter. Where a SMILES comes first, the peptide text is derived from it.
# Target: 3',5'-cyclic-AMP phosphodiesterase 4B (Homo sapiens) (UniProt Q07343)
# Sequence (Q07343 whole entry, looked up): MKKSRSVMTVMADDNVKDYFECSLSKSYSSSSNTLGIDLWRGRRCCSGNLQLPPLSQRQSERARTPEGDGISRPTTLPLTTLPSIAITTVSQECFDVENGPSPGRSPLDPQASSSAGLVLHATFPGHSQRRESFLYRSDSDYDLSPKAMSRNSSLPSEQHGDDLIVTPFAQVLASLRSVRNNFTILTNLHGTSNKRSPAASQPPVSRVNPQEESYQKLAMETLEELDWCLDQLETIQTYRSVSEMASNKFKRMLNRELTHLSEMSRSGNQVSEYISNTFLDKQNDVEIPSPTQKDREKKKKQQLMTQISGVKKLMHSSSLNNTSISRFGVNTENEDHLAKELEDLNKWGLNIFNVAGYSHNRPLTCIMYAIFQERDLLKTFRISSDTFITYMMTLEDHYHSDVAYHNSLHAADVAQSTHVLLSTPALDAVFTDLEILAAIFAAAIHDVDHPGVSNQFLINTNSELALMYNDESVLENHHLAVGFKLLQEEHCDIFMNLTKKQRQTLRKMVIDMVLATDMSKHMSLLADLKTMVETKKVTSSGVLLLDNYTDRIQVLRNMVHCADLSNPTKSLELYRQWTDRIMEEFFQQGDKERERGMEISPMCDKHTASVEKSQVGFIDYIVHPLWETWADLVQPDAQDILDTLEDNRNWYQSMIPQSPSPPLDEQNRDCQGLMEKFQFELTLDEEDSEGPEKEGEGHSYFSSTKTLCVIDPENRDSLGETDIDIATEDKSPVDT
# Test: qHTS Assay for Inhibitors of PDE-IV (AID 607); note: % of control where 0% means no effect
# Settings: HEK293 ACTOne CNG channel cells, membrane potential fluorescence; series mostly up to 22.9 µM; activation (PDE inhibition): at the top concentration
# Description: NIH Chemical Genomics Center [NCGC]
# NIH Molecular Libraries Screening Centers Network [MLSCN]
# The cyclic nucleotide phosphodiesterases (PDEs) are proteins that catalyze hydrolysis of 3', 5'-cyclic nucleotides, such as cyclic adenosine monophosphate (cAMP) and cyclic guanosine monophosphate (cGMP), to their corresponding 5'-nucleotide monophosphates. These enzymes play an important role in controlling cellular concentrations of cyclic nucleotides and have a central role in a variety of intracellular signaling events. cAMP PDEs are emerging as a promising class of drug targets in asthma and cardiovascular disease therapeutic areas.
# There are no commercially available cell-based screening assays for PDE inhibitors: currently biochemical assays are done using pure substrates (cAMP or cGMP) and purified recombinant PDE enzymes. As with other biochemical screens on intracellular targets, false positives and false negatives may result from issues involving cell membrane permeability, cellular metabolism, and the like.
# Here we report the development of a cell-based screening assay for cAMP phosphodiesterase (PDE) inhibitors. The assay is based on the BD ACTOne# technology (BD Biosciences) which utilizes a modified cyclic nucleotide-gated channel (CNG) to monitor intracellular cAMP changes in live cells. The CNG channel is localized on the plasma membrane, and opens when the intracellular cAMP level increases, resulting in ion flux and cell membrane depolarization. The influx of cations through the CNG channel can be quantified using membrane potential (MP) dyes. We modified the BD ACTOne technology to allow the detection of PDE inhibitors, and performed an inhibitor screen for PDE-IV, which is expressed endogenously in HEK293 cells. We optimized this assay in homogeneous 1536-well plate assay format for high throughput screening.
# NCGC Assay Protocol Summary:
# The medium contained 10% FBS (Invitrogen), 2 mM L-glutamine, and 250 ug/ml G418 (Cellgro) and 1 ug/ml puromycin (Clontech). ACTOneTM parental cells (BD Biosciences) were maintained in the same medium without puromycin.
# The activity of the CNG channel was measured by BD ACTOneTM membrane potential dye kit (BD Biosciences). Forskolin, a positive control for cAMP activation and RO 20-1724, a PDE inhibitor, were both purchased from Sigma and solublized in DMSO.
# Sequence,Parameter,Value,Description
# 1,Reagent,3 uL,1000 cells/well 1536 TC treated Black plate
# 3,Compound,0.5 uL,Kalypsys dispense RO 20-1724 100 uM final [A]
# 4,Reagent,3 uL,BD membrane potential dye
# 6,Compound,23 nL,Final concentration was 0.7nM to 22.9uM
# 8,Detector,EX 535 / EM 590 [B],Envision
# Footnotes: [A] The stock 2 mM RO 20-1724 PDE inhibitor was made in 10 % DMSO. Parental cell line received 10 uM forskolin + 100 uM RO. [B] Envsion settings: Bottom Excitation 535/20 nm top emission 590/20, gain of 150 and 5 flashes per well.
# Keywords: PDE, PDE-IV, cytotoxicity, flourescence, MLSMR, MLSCN, NIH Roadmap, qHTS, NCGC
row,Compound,activation (PDE inhibition)
1,C[C@@H](C(=O)Nc1ccc2ccccc2c1)[C@H]1C[C@]1(C)[C@H](NC(=O)c1cnccn1)c1ccccc1,17.9%
2,COc1ccc([C@@H]2CC(=O)c3c(O)cc(O[C@@H]4O[C@@H](CO[C@@H]5O[C@@H](C)[C@@H](O)[C@@H](O)[C@H]5O)[C@@H](O)[C@@H](O)[C@H]4O)cc3O2)cc1O,-85.3%
3,C[C@@H](C(=O)NCc1nc2ccccc2[nH]1)[C@@H]1C[C@@]1(C)[C@@H](NC(=O)OCc1ccccc1)c1ccccc1,-1.34%
4,O[Si@](CCCN1CCCCC1)(c1ccc(F)cc1)C1CCCCC1,17.5%
5,CC(C)C[C@@H](CC(=O)N[C@H](CC(=O)N[C@@H]1CCCC[C@H]1C(=O)N[C@H](CC(=O)N[C@@H](CCC(=O)O)CC(=O)O)Cc1c[nH]c2ccccc12)C(C)C)NC(=O)[C@@H]1CCCC[C@H]1N,-7.21%
6,COC(=O)[C@@]1(Cc2ccc(F)cc2)[C@@H]2[C@@H](CC(=O)[C@H]2CC(=O)C(=O)N2CCCC2)CN1C(=O)c1ccccc1,10.8%
7,O=C(NCCc1c[nH]c2ccccc12)[C@@H]1C[C@H]1[C@@H](NP(=O)(c1ccccc1)c1ccccc1)c1ccccc1,1.39%
8,COc1cc2nc(N3CCN(C(=O)[C@H]4COc5ccccc5O4)CC3)nc(N)c2cc1OC,10.9%
9,CC1(C)C(=O)C(c2ccccc2)=C2CN3C(=O)N(CCc4ccccc4)C(=O)C3(Cc3ccccc3)C=C21 (stereo not given),16.2%
10,CC(=O)c1c(O)c(C)c(O)c2c1OC1=CC(=O)[C@H](C(C)=O)C(=O)[C@]12C,20.5%
11,COC(=O)[C@H]1C[C@@H]1[C@H](NC(=O)OCc1ccccc1)c1ccccc1,22.1%
12,CC(=O)[C@@H]1[C@H]2[C@@H](C(=O)[C@H]3OC[C@H]2O3)[C@@H]2C=Cc3ccccc3N12,-0.707%
13,CC(C)C[C@@H](CC(=O)N[C@H](CC(=O)N[C@@H]1CCNC[C@H]1C(=O)N[C@H](CC(=O)N[C@@H](CCC(=O)O)CC(=O)O)CC(C)C)C(C)C)NC(=O)[C@@H]1CNCC[C@H]1N,3.04%
14,COC(=O)[C@@]1(Cc2ccc(F)cc2)[C@@H]2C(=CC(=O)[C@H]2CC(=O)C(=O)N(C)C)CN1C(=O)c1ccccc1,3.56%
15,CC(C)C[C@@H](CC(=O)N[C@@H](CCC(=O)O)CC(=O)O)NC(=O)[C@@H]1CCCC[C@H]1NC(=O)C[C@@H](NC(=O)C[C@H](Cc1c[nH]c2ccccc12)NC(=O)[C@@H]1CNCC[C@H]1N)C(C)C,-13.5%
16,COC(=O)[C@@]1(Cc2ccc(F)cc2)[C@H]2c3cc(C(=O)N(C)C)n(Cc4cc(F)c(F)c(F)c4)c3C[C@H]2CN1C(=O)c1ccccc1,-7.61%
17,CC[C@H]1C2=C3C(CC[C@H]4C(OC)OC[C@](C)([C@@H]34)N(C(=O)OC(C)(C)C)C2)C(CO)C1CO (stereo not given in full),8.46%
18,COc1cc2nc(N3CC=[N+](C(=O)c4ccco4)CC3)nc(N)c2cc1OC,2.47%
19,N[C@@H](Cc1c[nH]c2ccccc12)C(=O)NCC(=O)O (H-Trp-Gly-OH),-35.9%
20,N#Cc1ccc(OC(=O)c2ccc(N=C(N)N)cc2)cc1,0.525%

row,Compound,activation (PDE inhibition)
1,CCCC[C@@H]1C[C@H]1C(NC(=O)c1ccc(-c2ccccc2)cc1)c1ccc(-c2ccccc2)cc1 (stereo not given in full),-0.068%
2,C[C@@H](C(=O)Nc1ccc2ccccc2c1)[C@H]1C[C@]1(C)[C@H](NS(=O)(=O)c1ccc2ccccc2c1)c1ccccc1,-1.53%
3,NC[C@@H]1O[C@@H](O[C@H]2[C@@H](O)[C@H](O[C@@H]3[C@H](O)[C@H](N)C[C@H](N)[C@H]3O[C@@H]3O[C@@H](CO)[C@H](O)[C@H](O)[C@@H]3N)O[C@H]2CO)[C@H](N)[C@H](O)[C@@H]1O,19.9%
4,CN(C)C(=O)c1ccc(-c2ccc3ncnc(NC4CC4)c3c2)cc1,0.704%
5,C[C@H]1[C@H](C)CC[C@@]2(C(=O)O)CC[C@]3(C)C(=CC[C@H]4[C@@]5(C)C[C@@H](O)[C@H](O)[C@@](C)(CO)[C@@H]5CC[C@@]43C)[C@@H]12,17.6%
6,NCCC[C@@H](CC(=O)N[C@@H]1CCNC[C@H]1C(=O)N[C@H](CC(=O)N[C@@H](CCC(=O)O)CC(=O)O)Cc1c[nH]c2ccccc12)NC(=O)C[C@H](Cc1ccccc1)NC(=O)[C@@H]1CNCC[C@H]1N,-6.89%
7,CC(C)[C@@H](CC(=O)N[C@@H]1CCCC[C@H]1C(=O)N[C@H](CC(=O)N[C@@H](CCC(=O)O)CC(=O)O)Cc1ccccc1)NC(=O)C[C@H](Cc1ccccc1)NC(=O)[C@@H]1CNCC[C@H]1N,-15.4%
8,COC(=O)[C@@]1(Cc2ccc(OC)cc2)[C@H]2c3cc(C(=O)N4CCCC4)n(CCn4cc([N+](=O)[O-])nc4C)c3C[C@H]2CN1C(=O)c1ccccc1,-4.64%
9,CC(C)C[C@@H](CC(=O)N[C@@H](CCC(=O)O)CC(=O)O)NC(=O)[C@@H]1CNCC[C@H]1NC(=O)C[C@H](CCCN)NC(=O)C[C@H](Cc1c[nH]c2ccccc12)NC(=O)[C@@H]1CNCC[C@H]1N,-2.39%
10,CC(C)[C@@H](CC(=O)N[C@@H]1CCCC[C@H]1C(=O)N[C@H](CC(=O)N[C@@H](CCC(=O)O)CC(=O)O)Cc1c[nH]c2ccccc12)NC(=O)C[C@H](CO)NC(=O)[C@@H]1CNCC[C@H]1N,14.8%
11,C/C=C1\C(=O)C[C@@H]2[C@@H]3CCC4=CC(=O)CC[C@@]4(C)[C@H]3CC[C@@]12C,3.28%
12,CC1=CC(=O)CC(C)(C)[C@@]1(O)/C=C\C(C)=C\C(=O)O,-63%
13,NCCC[C@@H](CC(=O)N[C@@H]1CCNC[C@H]1C(=O)N[C@H](CC(=O)N[C@@H](CCC(=O)O)CC(=O)O)Cc1ccccc1)NC(=O)C[C@H](Cc1c[nH]c2ccccc12)NC(=O)[C@@H]1CNCC[C@H]1N,-14.4%
14,COc1cc2oc(-c3ccccc3)cc(=O)c2cc1O,2.7%
15,CC(C)C[C@@H](CC(=O)N[C@@H](CCC(=O)O)CC(=O)O)NC(=O)[C@@H]1CNCC[C@H]1NC(=O)C[C@H](CCCN)NC(=O)C[C@H](CO)NC(=O)[C@@H]1CNCC[C@H]1N,3.57%
16,CC(C)C[C@@H](CC(=O)N[C@@H](CCC(=O)O)CC(=O)O)NC(=O)[C@@H]1CCCC[C@H]1NC(=O)C[C@@H](NC(=O)C[C@H](Cc1ccccc1)NC(=O)[C@@H]1CNCC[C@H]1N)C(C)C,-22%
17,CC(C)C[C@@H](CC(=O)N[C@@H](CCC(=O)O)CC(=O)O)NC(=O)[C@@H]1CCCC[C@H]1NC(=O)C[C@H](CCCN)NC(=O)C[C@H](CO)NC(=O)[C@@H]1CCCC[C@H]1N,-19.9%
18,C=C1CC[C@@H](O)C/C1=C/C=C1\CCC[C@]2(C)[C@@H]1CC[C@H]2[C@@H](C)CCCC(C)C,-29.4%
19,COC(=O)[C@@]1(Cc2ccccc2)[C@H]2c3cc(C(=O)N4CCCC4)n(Cc4ccc(OC)c(OC)c4)c3C[C@H]2CN1C(=O)c1ccccc1,26.9%
20,CC(C)[C@@H](CC(=O)N[C@@H]1CCNC[C@H]1C(=O)N[C@H](CC(=O)N[C@@H](CCC(=O)O)CC(=O)O)Cc1c[nH]c2ccccc12)NC(=O)C[C@H](Cc1c[nH]c2ccccc12)NC(=O)[C@@H]1CNCC[C@H]1N,-5.87%
